About 240 (0.075%) of roughly 320,000 compounds were called active.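 The calls were made as follows: active = inhibition at or above 25%, using the most active replicate where run in duplicate; inactive = inhibition below 25%.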 The sample as a whole holds a higher share of actives than the screen did.
These compounds were tested against Serine/threonine-protein kinase 33 (Homo sapiens) (UniProt Q9BYT3) (assay: inhibitors of purified STK33 kinase, primary screen, biochemical, ADP-Glo luminescence, homogeneous, cell-free (AID 2661)). Conditions: purified STK33, MBP phosphorylation, at 10 µM, active compounds read high.
Sequence of Serine/threonine-protein kinase 33 (Homo sapiens) (Q9BYT3 whole entry, looked up): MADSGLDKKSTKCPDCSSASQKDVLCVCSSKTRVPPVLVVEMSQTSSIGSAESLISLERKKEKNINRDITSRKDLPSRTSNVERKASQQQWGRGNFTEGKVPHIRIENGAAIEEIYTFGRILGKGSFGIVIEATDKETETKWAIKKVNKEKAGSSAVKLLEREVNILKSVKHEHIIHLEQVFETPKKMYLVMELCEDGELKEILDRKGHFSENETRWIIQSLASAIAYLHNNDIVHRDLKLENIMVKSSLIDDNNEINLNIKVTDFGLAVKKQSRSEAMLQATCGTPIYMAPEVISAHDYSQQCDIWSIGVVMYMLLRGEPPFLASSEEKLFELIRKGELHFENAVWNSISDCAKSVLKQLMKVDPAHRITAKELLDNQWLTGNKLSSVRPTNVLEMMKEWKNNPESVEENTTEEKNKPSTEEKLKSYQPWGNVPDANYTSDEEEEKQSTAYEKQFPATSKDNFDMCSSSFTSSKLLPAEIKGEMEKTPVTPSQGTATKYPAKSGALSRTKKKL

inhibition, active:
CC1CCN(C2=NC(=O)/C(=C/c3ccc(O)cc3)S2)CC1 25.8%
Oc1ccc(N=Cc2c(O)ccc3ccccc23)cc1 57.4%
N=c1c2c(-c3ccccc3)c(-c3ccccc3)oc2ncn1Cc1ccco1 29.3%
CC(C)n1cnc2c(Nc3cccc(Cl)c3)nc(N(CCO)CCCO)nc21 55.5%
COc1cc(C(=O)NC2CCN(C)CC2)ccc1Nc1ncc2c(n1)N(C1CCC(O)CC1)CCC(=O)N2C (stereo not given) 54.5%

inhibition, inactive:
COc1ccc(-c2sc3ccccc3c2-c2ccc(OCCN3CCOCC3)cc2)cc1 -0.928%
COc1ccc(CCNC(=O)COC(=O)c2cnc(Cl)c(Cl)c2)cc1 0.375%
CC1CCCCC1NCC(=O)Nc1ccccc1C(=O)Nc1ccccc1 (stereo not given) 0.481%
O=C(CN1C(=O)NC2(CCCCCCC2)C1=O)NCc1ccc(F)cc1 0.305%
CN(Cc1ccc(F)cc1)C(=O)CN1C(=O)c2ccccc2S1(=O)=O -1.27%
COc1ccc(C2=Nn3c(nnc3-c3ccccc3OC)SC2)cc1OC1CCCC1 0.928%
COc1ccccc1N(CC(=O)Nc1ccc(C)cc1Cl)S(=O)(=O)c1cccs1 -0.284%
CC(=O)NC(CC(=O)Nc1ccc(S(=O)(=O)N2CCOCC2)cc1)c1ccccc1 (stereo not given) 2.28%
COc1ccc(OCC(=O)NNC(=O)C2CCC2)cc1 -0.275%
COc1ccc(C(=O)Nc2cc(S(=O)(=O)N3CCCC3)ccc2Cl)cc1 0.138%
Cc1ccc(NS(=O)(=O)c2ccc(C(C)C)cc2)cc1S(=O)(=O)N1CCOCC1 -3.33%
COC(=O)c1ccc(CNC(=O)c2ccc(S(=O)(=O)N3CCCCCC3)cc2)cc1 -0.472%
COc1ccc(C(=O)C(C)OC(=O)c2cccc(S(=O)(=O)Nc3c(C)n(C)n(-c4ccccc4)c3=O)c2)cc1 (stereo not given) -0.0798%
O=C1N[C@@H](c2ccccc2)COC(=O)[C@H](Cc2ccc(F)cc2)C/C=C\C[C@@H]1CC(=O)N(CCO)Cc1ccccc1 0.44%
Cc1ccc(C)c(NC(=O)CN(C)C(=O)COc2ccc3ccccc3c2)c1 -0.402%
O=C(COC(=O)c1ccncc1)Nc1ccc2c(c1)OCO2 0.121%
NS(=O)(=O)c1ccc(CNC(=S)NC(=O)c2ccco2)cc1 -0.0738%
O=C(N=C1SC2CS(=O)(=O)CC2N1c1ccccc1)c1ccccc1 (stereo not given) 0.811%
COc1ccc(C(=O)COC(=O)c2c(C)noc2C)cc1Cl 0.472%
O=C(COc1ccccc1F)Nc1nc(-c2ccccn2)cs1 -1.01%
O=C(COC(=O)c1cccnc1Cl)NC(=O)NC1CCCCC1 -0.374%
C=CC[C@@H](CC(=O)N[C@H](CO)Cc1ccccc1)C(=O)N[C@H](C)COC(=O)[C@@H](CC=C)Cc1ccc(F)cc1 -1.41%
CC(C)(C)OC(=O)C[C@@H]1C/C=C\C[C@@H](CC(=O)N[C@@H](CO)Cc2ccccc2)C(=O)N2CCC[C@H]2COC1=O -0.177%
C=CCC[C@H](Cc1ccc(F)cc1)C(=O)OC[C@@H](Cc1c[nH]c2ccccc12)NC(=O)[C@H](CC=C)CC(=O)N[C@H](CO)Cc1ccccc1 -0.577%
COc1ccc2nc3n(c(=O)c2c1)-c1ccc(Cl)cc1C(=O)NC3Cc1ccccc1 (stereo not given) 0.119%
C=CCC[C@@H](Cc1ccc(F)cc1)C(=O)O[C@H](CNC(=O)[C@H](CC=C)CC(=O)N(CCO)Cc1ccccc1)c1ccccc1 -2.71%
O=C(NNC(=O)c1ccc(Cl)nc1)c1ccc(Br)cc1 -0.906%
Cc1ccc(S(=O)(=O)N2CCCCC2)cc1NC(=O)CCNC(=O)c1ccccc1 -0.0957%
COc1ccc(-c2c(C#Cc3ccsc3)c3cc(-c4ccc(CN5CCOCC5)cc4)ccc3n2C)cc1 -0.0231%
COc1cccc2sc3cc(NCC[C@@H]4CCCN4C)ccc3c(=O)c12 4.13%
CC1CCCCC1NC(=O)Cn1cnc2c1c(=O)n(C)c(=O)n2C (stereo not given) 1.66%
CCCCCCSc1ccc(-c2nc3ccc(Cl)cn3c2NCc2ccccc2)cc1 -0.955%
Cc1ccccc1SCC(=O)OCC(=O)N1CC(=O)Nc2ccccc21 -0.869%
CN(CC(=O)NCCc1ccc(S(N)(=O)=O)cc1)CC(=O)Nc1ccc(F)c(F)c1F -2.4%
Cc1ccc(C(=O)Nc2ccc3c(c2)OCCO3)cc1S(=O)(=O)N1CCOCC1 -0.304%
CCOC(=O)[C@H]1[C@H]2COc3cc(OC)ccc3[C@@H]2N2C(=O)CN(Cc3ccc(Cl)cc3)C(=O)[C@@]12C 0.914%
COc1cc(OC)cc(-c2sc3ccc(OC)cc3c2-c2ccc3cc[nH]c3c2)c1 1.63%
OCCCNc1nccc(-c2cc(Nc3cccc(Cl)c3)ncn2)n1 5.41%
CC(=O)c1c(C)[nH]c(C(=O)COC(=O)c2cccs2)c1C -3.01%
CC1CN(C(=O)c2ccc([N+](=O)[O-])s2)CC(C)O1 (stereo not given) -2.19%
O=C(c1ccc(S(=O)(=O)NCc2ccco2)cc1)N1CCN(c2ccccc2)CC1 -0.564%
Cc1ccc(C)c(S(=O)(=O)N2CCN(c3ncnc4sccc34)CC2)c1 -3.05%
CCN(C(=O)CSc1cccc[n+]1[O-])c1ccccc1 -2.46%
Fc1ccccc1-c1cc2cc3c(cc2cn1)OCO3 1.15%
COc1ccc(S(=O)(=O)N2CCN(CC(=O)N3CCOCC3)CC2)cc1OC -0.603%
COCCN(CCOC)S(=O)(=O)NC[C@H]1O[C@@H](n2cnc3c(N)ncnc32)[C@H](O)[C@@H]1O -0.284%
COc1cc(OC)cc(-c2cc3ccc(F)cc3cn2)c1 1.46%
CCOC(=O)[C@@H]1[C@H]2COc3ccc(Br)cc3[C@H]2N2C(=O)N(c3ccc(C)cc3)C(=O)[C@@]12C -0.0883%
Cc1ccsc1C(=O)NCCc1ccco1 -0.976%
Cc1csc2nc(COC(=O)c3cccc(N(C)C)c3)cc(=O)n12 0.859%
